Target: AMP-activated protein kinase, AMPK (Homo sapiens) (UniProt P54646+O43741+P54619+Q9UGJ0+Q9Y478+Q13131+Q9UGI9)
Assay: AMP-dependent Kinase enzyme assay. An in vitro enzyme assay that detects ADP turnover that is directly proportional to AMPK activity. This uses naive AMPK that is activated during the assay with MK-8722
Assay type: functional
Design: scale not given: direction of the effect not stated beside the values
Conditions: 30 µM

In order of rising Percent Effect:
1. O=C1NCCN(Cc2ccccc2)C1CC(=O)N1CCc2n[nH]cc2C1 (centres undefined)  -20.4%
2. CCc1nnc(CNC(=O)CCC2CCCCN2C)s1 (centres undefined)  -10.9%
3. CCn1ncnc1C(C)Nc1cc(C2CCNCC2)nc(C)n1 (centres undefined)  -7.46%
4. COC(=O)C1CN(Cc2cc(F)ccc2Br)CCO1 (centres undefined)  -6.48%
5. O=C(NCc1ccc(-n2cncn2)nc1)c1cnccn1  -5.91%
6. Cc1cc(CNCC2(O)CCOCC2)ccc1F  -5.64%
7. Cc1cc(NCCc2c(C)n[nH]c2C)nc(-c2cccnc2)n1  -4.66%
8. Cc1ccccc1CCC1CCCN(C(=O)Cc2cc(=O)[nH]c(N)n2)C1 (centres undefined)  -3.84%
9. CCc1c(C)nn(CCN2CC3(CCOC3)CCC2=O)c1C (centres undefined)  -3.55%
10. CC(C)N(CC(N)=O)C(=O)CCC(=O)c1ccc(F)cc1F  -2.63%
11. CC(C)CCc1noc(C[S+]([O-])CC(=O)NCc2ccccc2)n1 (centres undefined)  -1.86%
12. O=C(NC1CCCCC1)N1CCC(n2cc(-c3ccccn3)nn2)CC1  -1.68%
13. CSC1(CNC(=O)NCc2sccc2C)CCOCC1  -1.64%
14. CC(C)OCCN1CCC(Nc2ncccn2)CC1  -1.19%
15. CCc1csc(NC(=O)Nc2c(C)n[nH]c2C)n1  -1.09%
16. CC(NCc1nnc2n1CCCC2)c1nc(C(C)(C)C)no1 (centres undefined)  -0.825%
17. COc1cc(CNC(=O)COC2CCCCC2)ccc1O  -0.805%
18. CCCc1nnc(N2CCC(N3CCN(CCO)CC3)CC2)o1  -0.32%
19. Cc1cc(C)cc(OCCN(C)C2CCOC2=O)c1 (centres undefined)  -0.216%
20. Cc1nc(CN2CCCCC2Cn2cccn2)nc2ccccc12 (centres undefined)  0.0601%
21. Cc1nc(C)c(CN2CCOC(Cc3ccccc3Cl)C2)nc1C (centres undefined)  0.455%
22. O=C(Nc1cccnc1)NC1CCN(c2ccccc2OC(F)F)C1 (centres undefined)  0.675%
23. CN1CCN(C(=O)C2(NC(N)=O)CCCCC2)Cc2ccccc21  0.804%
24. CC(C)Cc1cc(C(=O)N2CCC(N3CCCC3)CC2)cc(O)n1  1.87%
25. C[C@@H]1CN(c2cccnn2)CC[C@@]1(O)C1CCOCC1  2.06%
26. COCCC(=O)N1CCC(c2nnc(-c3ccsc3)o2)CC1  2.43%
27. CCc1nc(C)c(CC(=O)N2CCC3(CC2)OCCCC3O)c(=O)[nH]1 (centres undefined)  2.99%
28. NC(=O)NC1CCN(Cc2ccc(Br)c(F)c2)CC1  4.07%
29. CCC(=O)NC1CCCN(c2cncc(OCc3ccccc3)n2)C1 (centres undefined)  5.23%
30. CCc1c(C)nn2c(O)cc(C3CCN(C(=O)c4cnn(C)c4)C3)nc12 (centres undefined)  5.68%
31. Cc1cc(NC(=O)N2CCN(c3cccs3)CC2)ccc1C(N)=O  6.86%
32. Cc1cc(C(=O)NC(C)Cc2ccccc2Cl)n(C)n1 (centres undefined)  7.6%
33. Cc1cc(C)c(C#N)c(N2CCC3(CCCN(CCO)C3=O)C2)n1 (centres undefined)  8.35%
34. Cc1nc(N(C)C)cc(C2(C)CCCNC2)n1 (centres undefined)  10.2%
35. CCC1(CC)CC(=O)N(CC(O)c2cccc(F)c2)C1=O (centres undefined)  12.2%
36. Cc1ccsc1C(CNC(=O)c1cc(=O)c2ccccc2[nH]1)N(C)C (centres undefined)  13.7%
37. O=C(CN1CC(c2ccccc2)CC1=O)N1CCN(c2nccs2)CC1 (centres undefined)  15.4%
38. Cc1nn(C)c(C)c1-c1ccc(=O)n(C(C)C(=O)NCc2ccco2)n1 (centres undefined)  17.2%
39. Cc1cc(NCCNc2cccnc2)nc(-c2ccccc2O)n1  19.9%
